According to the supplement of paper PMC8728848:
This is one part of a sample in which the strongest signals are shown more often than they occur.

Tests used:
Assay in all cases: glycan array binding signal (z-score within array); higher = stronger binding
Settings in all cases: glycan notation: IUPAC condensed, linker removed
Fuc(a1-2)Gal = target: Fuc(a1-2)Gal
Method in brief: (§1)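 Glycan array binding is given as a within-array Z-score, which can be read as non-binding when negative. The arrays, 3228 of them, came from the Consortium for Functional Glycomics database and were retained only where the protein sequence was available. Z-scores were averaged across arrays of the same protein sequence at different concentrations or buffers and across linkers.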

[1] = target: Fuc(a1-2)Gal(b1-4)GlcNAc(b1-3)Gal(b1-4)GlcNAc
Method in brief: as §1

[2] = target: Fuc(a1-2)Gal(b1-4)[Fuc(a1-3)]GlcNAc
Method in brief: as §1

[3] = target: Fuc(a1-2)Gal(b1-4)[Fuc(a1-3)]GlcNAc(b1-3)Gal(b1-4)[Fuc(a1-3)]GlcNAc
Method in brief: as §1

[4] = target: Fuc(a1-2)[Gal(a1-3)]Gal(b1-4)[Fuc(a1-3)]GlcNAc
Method in brief: as §1

[5] = target: Fuc(a1-2)[GalNAc(a1-4)]Gal(b1-4)GlcNAc
Method in brief: as §1

[6] = target: Fuc(a1-3)[Gal(b1-4)]GlcNAc(b1-4)Gal(b1-4)[Fuc(a1-3)]GlcNAc
Method in brief: as §1

Gal(a1-3)Gal = target: Gal(a1-3)Gal
Method in brief: as §1

[7] = target: Gal(a1-3)Gal(b1-4)[Fuc(a1-3)]GlcNAc
Method in brief: as §1

Gal(a1-4)Gal(b1-4)GlcNAc = target: Gal(a1-4)Gal(b1-4)GlcNAc
Method in brief: as §1

[8] = target: Gal(b1-3)GlcNAc(b1-3)Gal(b1-3)GlcNAc
Method in brief: as §1

[9] = target: Gal(b1-3)GlcNAc(b1-3)Gal(b1-4)GlcNAc
Method in brief: as §1

[10] = target: Gal(b1-3)[Fuc(a1-4)]GlcNAc(b1-3)Gal(b1-4)GlcNAc
Method in brief: as §1

[11] = target: Gal(b1-4)GlcNAc(b1-3)[Gal(b1-4)GlcNAc(b1-6)]GalNAc
Method in brief: as §1

[12] = target: Gal(b1-4)GlcNAc(b1-6)Gal(b1-4)GlcNAc(b1-6)GalNAc
Method in brief: as §1

[13] = target: Gal(b1-4)GlcNAc(b1-6)GalNAc
Method in brief: as §1

GalNAc(b1-3)GalNAc = target: GalNAc(b1-3)GalNAc
Method in brief: as §1

[14] = target: GlcNAc(b1-3)[GlcNAc(b1-6)]Gal(b1-4)GlcNAc
Method in brief: as §1

[15] = target: Man(a1-2)Man(a1-2)Man(a1-3)Man
Method in brief: as §1

Neu5Ac(a2-3)Gal = target: Neu5Ac(a2-3)Gal
Method in brief: as §1

[16] = target: Neu5Ac(a2-3)Gal(b1-3)[Fuc(a1-4)]GlcNAc(b1-3)Gal(b1-4)[Fuc(a1-3)]GlcNAc
Method in brief: as §1

[17] = target: Neu5Ac(a2-3)Gal(b1-4)GlcNAc(b1-6)[Gal(b1-3)]GalNAc
Method in brief: as §1

[18] = target: Neu5Ac(a2-3)Gal(b1-4)[Fuc(a1-3)]GlcNAc
Method in brief: as §1

[19] = target: Neu5Ac(a2-8)Neu5Ac(a2-8)Neu5Ac(a2-3)Gal(b1-4)Glc
Method in brief: as §1

[20] = target: Neu5Gc(a2-6)Gal(b1-4)GlcNAc
Method in brief: as §1

[21] = target: Fuc(a1-2)Gal(b1-3)GlcNAc(b1-3)Gal(b1-4)Glc
Method in brief: as §1

[22] = target: Fuc(a1-2)Gal6S(b1-4)GlcNAc
Method in brief: as §1

[23] = target: Fuc(a1-3)[Gal(b1-4)]GlcNAc(b1-2)Man(a1-3)[Fuc(a1-3)[Gal(b1-4)]GlcNAc(b1-2)Man(a1-6)]Man(b1-4)GlcNAc(b1-4)GlcNAc
Method in brief: as §1

[24] = target: Fuc(a1-3)[Gal(b1-4)]GlcNAc(b1-2)Man(a1-6)[Gal(b1-4)GlcNAc(b1-2)Man(a1-3)]Man(b1-4)GlcNAc(b1-4)GlcNAc
Method in brief: as §1

[25] = target: Fuc(a1-3)[GalNAc(b1-4)]GlcNAc
Method in brief: as §1

Fuc(b1-3)GlcNAc = target: Fuc(b1-3)GlcNAc
Method in brief: as §1

Gal(a1-3)GalNAc = target: Gal(a1-3)GalNAc
Method in brief: as §1

[26] = target: Gal(b1-3)GlcNAc(b1-3)Gal(b1-4)Glc
Method in brief: as §1

[27] = target: Gal(b1-3)[Neu5Ac(a2-6)]GlcNAc(b1-6)Gal(b1-4)Glc
Method in brief: as §1

[28] = target: Gal(b1-4)GlcNAc(b1-6)[Gal(b1-3)]GalNAc
Method in brief: as §1

Gal6S(b1-4)Glc6S = target: Gal6S(b1-4)Glc6S
Method in brief: as §1

Gal6S(b1-4)GlcNAc6S = target: Gal6S(b1-4)GlcNAc6S
Method in brief: as §1

[29] = target: GlcNAc(a1-6)Gal(b1-4)GlcNAc
Method in brief: as §1

[30] = target: GlcNAc(b1-3)[GlcNAc(b1-6)]GlcNAc(b1-4)GlcNAc
Method in brief: as §1

[31] = target: Man(a1-2)Man(a1-2)Man(a1-3)[Man(a1-2)Man(a1-3)[Man(a1-2)Man(a1-6)]Man(a1-6)]Man(b1-4)GlcNAc(b1-4)GlcNAc
Method in brief: as §1

[32] = target: Man(a1-2)Man(a1-2)Man(a1-6)[Man(a1-3)]Man
Method in brief: as §1

[33] = target: Man(a1-2)Man(a1-3)[Man(a1-2)Man(a1-6)]Man
Method in brief: as §1

[34] = target: Man(a1-2)Man(a1-3)[Man(a1-3)[Man(a1-6)]Man(a1-6)]Man(b1-4)GlcNAc(b1-4)GlcNAc
Method in brief: as §1

[35] = target: Neu5Ac(a2-3)Gal(b1-3)GalNAc(b1-4)[Neu5Ac(a2-3)]Gal(b1-4)Glc
Method in brief: as §1

[36] = target: Neu5Ac(a2-3)Gal(b1-3)GlcNAc
Method in brief: as §1

[37] = target: Neu5Ac(a2-3)Gal(b1-4)GlcNAc
Method in brief: as §1

[38] = target: Neu5Ac(a2-8)Neu5Ac(a2-8)Neu5Ac(a2-3)[GalNAc(b1-4)]Gal(b1-4)Glc
Method in brief: as §1

B1: Mindin (Homo sapiens), Q9BUD6 (protein)
chain: MENPSPAAALGKALCALLLATLGAAGQPLGGESICSARALAKYSITFTGKWSQTAFPKQYPLFRPPAQWSSLLGAAHSSDYSMWRKNQYVSNGLRDFAERGEAWALMKEIEAAGEALQSVHEVFSAPAVPSGTGQTSAELEVQRRHSLVSFVVRIVPSPDWFVGVDSLDLCDGDRWREQAALDLYPYDAGTDSGFTFSSPNFATIPQDTVTEITSSSPSHPANSFYYPRLKALPPIARVTLVRLRQSPRAFIPPAPVLPSRDNEIVDSASVPETPLDCEVSLWSSWGLCGGHCGRLGTKSRTRYVRVQPANNGSPCPELEEEAECVPDNCV
glycan array binding signal (z-score) (Fuc(a1-2)Gal): -0.273 | glycan array binding signal (z-score) [1]: -0.186 | glycan array binding signal (z-score) [2]: -0.185 | glycan array binding signal (z-score) [3]: 0.005 | glycan array binding signal (z-score) [4]: -0.133 | glycan array binding signal (z-score) [5]: 2.81 | glycan array binding signal (z-score) [6]: -0.142 | glycan array binding signal (z-score) (Gal(a1-3)Gal): -0.238 | glycan array binding signal (z-score) [7]: 0.093 | glycan array binding signal (z-score) (Gal(a1-4)Gal(b1-4)GlcNAc): -0.141 | glycan array binding signal (z-score) [8]: -0.279 | glycan array binding signal (z-score) [9]: 2.01 | glycan array binding signal (z-score) [10]: 1.28 | glycan array binding signal (z-score) [11]: 2.02 | glycan array binding signal (z-score) [12]: -0.238 | glycan array binding signal (z-score) [13]: 1.34 | glycan array binding signal (z-score) (GalNAc(b1-3)GalNAc): -0.245 | glycan array binding signal (z-score) [14]: -0.324 | glycan array binding signal (z-score) [15]: -0.085 | glycan array binding signal (z-score) (Neu5Ac(a2-3)Gal): -0.347 | glycan array binding signal (z-score) [16]: 0.188 | glycan array binding signal (z-score) [17]: -0.36 | glycan array binding signal (z-score) [18]: -0.257 | glycan array binding signal (z-score) [19]: -0.295 | glycan array binding signal (z-score) [20]: -0.363

B2: NcCVNHO (Neurospora crassa), Q7S6U4 (protein)
chain: MSFHVTAEDARIEVRDNRTILFARLRREDGEWNDASYELDQIIGNNDGHFQWGGQNFTETAEDIRFHPKEGAAEQPILRARLRDCNGEFHDRDVNLTEIVENVNGEFQAKF
glycan array binding signal (z-score) (Fuc(a1-2)Gal): -0.209 | glycan array binding signal (z-score) [21]: 5.47 | glycan array binding signal (z-score) [22]: -0.185 | glycan array binding signal (z-score) [23]: -0.194 | glycan array binding signal (z-score) [24]: -0.185 | glycan array binding signal (z-score) [25]: -0.254 | glycan array binding signal (z-score) (Fuc(b1-3)GlcNAc): -0.209 | glycan array binding signal (z-score) (Gal(a1-3)GalNAc): -0.225 | glycan array binding signal (z-score) [26]: 4.71 | glycan array binding signal (z-score) [9]: -0.264 | glycan array binding signal (z-score) [27]: 4.11 | glycan array binding signal (z-score) [11]: -0.246 | glycan array binding signal (z-score) [13]: -0.228 | glycan array binding signal (z-score) [28]: -0.196 | glycan array binding signal (z-score) (Gal6S(b1-4)Glc6S): -0.209 | glycan array binding signal (z-score) (Gal6S(b1-4)GlcNAc6S): -0.172 | glycan array binding signal (z-score) [29]: -0.245 | glycan array binding signal (z-score) [30]: -0.297 | glycan array binding signal (z-score) [31]: 8.87 | glycan array binding signal (z-score) [32]: 4.66 | glycan array binding signal (z-score) [33]: 4.86 | glycan array binding signal (z-score) [34]: 0.23 | glycan array binding signal (z-score) [35]: -0.244 | glycan array binding signal (z-score) [36]: -0.217 | glycan array binding signal (z-score) [37]: -0.24 | glycan array binding signal (z-score) [38]: -0.24
